# From PubChem
# Only some compounds are listed: those with a hit (about 3% of all), similar ones and a draw of the others.
# PPC-1+TRAIL kill: PPC-1 cancer cell killing with TRAIL present | 0.41% of 220,000 active | PPC-1 cells + TRAIL, ATPLite viability luminescence | cell killing (% activity), % at 4 µM or 5 µM;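 active = cell killing above 50% in the first pass at 4 µM, then a duplicate retest at 5 µM averaging 50% or more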
# SENP6 block: SENP6 protease inhibition; AID 2599; 1.8% of 330,000 active; inhibition, % at 10 µM; Recombinant SENP6 catalytic domain, aminoluciferin luminescence; Q9GZR1;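 active = inhibition above about 50% at the single tested dose, limit read from the data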
# TRAIL sens C8: sensitizes caspase-8 expressing cells to TRAIL | NB7+C8 cells + TRAIL, ATPlite viability luminescence | 1% of 360,000 active | inhibition (viability loss, TRAIL sensitization), % at 10 µM;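 active = compounds causing at least 50% loss of cell viability in the single-dose screen, relative to plate controls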
# SENP7 block: inhibitors of human SENP7 protease; recombinant SENP7, Z-RLRGG-aminoluciferin luminescence, 40 min; inhibition, % at 5 µM; 1.5% of 330,000 active; AID 434973;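 active = inhibition above about 50% at the single test dose, limit read from the data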
# SENP8 block-1: inhibitors of human SENP8 protease; Q96LD8; recombinant SENP8, Nedd8 substrate fluorescence; inhibition, % at 20 µM; 0.64% of 360,000 active; AID 602440; in the data active = inhibition mostly above about 40%, no sharp cut-off; inactive = mostly below about 27%
# Target sequence (Q96LD8 whole entry, looked up): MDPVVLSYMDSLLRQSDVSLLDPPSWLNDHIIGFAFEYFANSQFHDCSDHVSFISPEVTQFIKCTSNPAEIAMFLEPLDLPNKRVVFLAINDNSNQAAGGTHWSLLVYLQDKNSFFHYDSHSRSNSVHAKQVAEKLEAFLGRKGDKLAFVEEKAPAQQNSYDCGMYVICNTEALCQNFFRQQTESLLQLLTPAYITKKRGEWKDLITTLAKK
# SENP8 block-2: SENP8 protease inhibition; Q96LD8; purified SENP8, Z-RLRGG-aminoluciferin cleavage, luminescence; inhibition, % at 10 µM; 1.2% of 330,000 active; in the data active = inhibition above about 50%
# SENP8 confirm: confirmation of human SENP8 protease inhibitors; AID 488912; Recombinant SENP8, Z-RLRGG-aminoluciferin luminescence, 60 min; shares compounds with SENP7 block; 40% of 6,200 active; inhibition, % at 12.5 µM;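 active = mean inhibition across replicates above about 50%, limit read from the data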
# SENP6 confirm: confirmation of human SENP6 protease inhibitors; shares compounds with SENP7 block; recombinant SENP6, Z-RLRGG-aminoluciferin luminescence; inhibition, % at 12.5 µM; 58% of 6,200 active; AID 488915
# SENP7 confirm: confirmation of human SENP7 protease inhibitors; shares compounds with SENP7 block; recombinant SENP7, Z-RLRGG-aminoluciferin luminescence, 40 min; inhibition, % at 12.5 µM; 69% of 6,200 active
# Casp3 select: caspase-3 inhibition (SENP selectivity assay) | shares compounds with SENP7 block | purified caspase-3, Z-DEVD-aminoluciferin luminescence, 60 min | inhibition, % at 12.5 µM | 60% of 6,200 active;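 active = mean inhibition above about 50%, limit read from the data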
# Target sequence (P42574 28-227 limits assumed): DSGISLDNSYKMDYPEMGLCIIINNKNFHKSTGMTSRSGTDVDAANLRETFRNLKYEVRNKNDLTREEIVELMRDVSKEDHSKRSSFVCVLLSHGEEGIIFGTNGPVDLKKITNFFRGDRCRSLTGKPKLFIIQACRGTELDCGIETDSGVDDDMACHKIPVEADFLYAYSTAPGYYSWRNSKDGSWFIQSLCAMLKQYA
# SENP luc ctr: interferes with luciferase luminescence in SENP counter-screen. inhibition, % at 12.5 µM. shares compounds with SENP7 block. AID 488919. 39% of 6,200 active. Pre-incubated SENP8/Z-RLRGG-aminoluciferin, luciferase luminescence interference;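 active = mean inhibition above about 50% when retested at one dose, limit read from the data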
# Hits are given with their value; . = inactive; / = no result given.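 Rule for the calls, unless noted: active = mean inhibition above about 50% in the one-dose retest (limit read from the data); inactive = the rest.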
SMILES,PPC-1+TRAIL kill,SENP6 block,TRAIL sens C8,SENP7 block,SENP8 block-1,SENP8 block-2,SENP8 confirm,SENP6 confirm,SENP7 confirm,Casp3 select,SENP luc ctr
Cc1ccc(NC(=O)COC(=O)CC2CCCC2)cc1F,/,.,.,.,.,.,/,/,/,/,/
CC1=C(C(=O)N2CCCCCC2)CC(CC(=O)NCCc2ccccn2)C(=O)N1CCCN1CCCC1=O (centres undefined),/,/,.,/,.,/,/,/,/,/,/
Cc1ccc(C(=O)c2coc3ccc(O)cc23)cc1,/,86.3,.,91.7,.,88.1,.,93.8,100.4,84.3,84.0
CCOC(=O)c1ccc(NC(=O)C2CC(O)CN2S(=O)(=O)c2ccc(C)cc2)cc1 (centres undefined),/,.,.,.,.,.,/,/,/,/,/
Cc1nn(-c2ccccc2)c(Cl)c1/C=N/Nc1ccc(Cl)c(C(=O)O)c1,51.8,100.2,.,91.7,.,97.0,99.3,100.3,102.7,84.6,80.1
Cn1c(COc2ccc(F)cc2)nc2ccccc21,/,62,.,61,.,.,60,58,83,76,64
O=C(Nc1scc(-c2ccccc2)c1C(=O)O)c1ccco1,.,70.7,.,.,.,.,62.2,60.1,87.3,83.0,75.5
O=C(Nc1ccccc1)Nc1cccn(Cc2c(F)cccc2Cl)c1=O,.,58.4,.,.,.,54.9,.,.,91.5,50.1,.
Cc1ccc(S(=O)(=O)CCSc2cccc(C(=O)Nc3ccccc3C(=O)O)c2)cc1,.,88,.,.,.,65,.,76,92,60,85
O=C(OCc1ccccc1)N1CCCCC1c1c(Cl)cccc1Br (centres undefined),/,/,.,/,.,/,/,/,/,/,/
O=C(O)c1ccc(-c2nnc(-c3cccc(Br)c3)o2)cc1,/,92.9,.,.,.,.,88.9,89.9,92.8,97.8,.
Cc1cccc2[nH]c(-c3ccc(NC(=O)c4ccco4)cc3)nc12,.,91,.,90,.,77,.,80,96,75,78
CCOc1ccc(N=Nc2c(N)[nH][nH]c2=O)cc1,.,76,.,72,.,65,57,61,90,88,.
Fc1ccccc1Nc1nc(-c2ccncc2)nc2ccccc12,.,.,.,.,.,.,/,/,/,/,/
CC(C)n1nnnc1C1c2ccccc2C(=O)N1Cc1ccco1 (centres undefined),/,/,.,/,.,/,/,/,/,/,/
O=C(Nc1ccc(F)c(Cl)c1)c1ccc2c(=O)n3c(nc2c1)CCCCC3,.,75.7,.,69.5,.,.,.,59.7,91.2,61.6,.
COC(=O)c1ccc(COc2ccc(/C=N/Nc3cccc(C(=O)O)c3)cc2)cc1,.,.,.,.,.,.,/,/,/,/,/
COc1cc2c(C#N)c(N3CCN(C)CC3)nc(N)c2c(N)n1,.,59,.,55,.,.,.,.,.,.,.
O=C(Nc1ccc(F)cc1)C(c1cccc(F)c1)N1CCN(C(=O)c2ccco2)CC1 (centres undefined),/,/,.,/,.,/,/,/,/,/,/
Cc1cccc(NC(=O)c2ccco2)c1C,/,.,.,.,.,.,/,/,/,/,/
CCOC(=O)c1sc(NC(=O)c2cc3c(s2)CCC(C)C3)nc1C (centres undefined),.,.,.,.,.,.,/,/,/,/,/
NS(=O)(=O)c1ccc(OC(=O)CNC(=O)OCc2ccccc2)cc1,/,.,.,.,.,.,/,/,/,/,/
CCOc1ccc(S(=O)(=O)Nc2ccc(C(=O)N3CCCC3)cc2)cc1C(N)=O,/,.,.,.,.,.,/,/,/,/,/
CC(Cl)C(=O)N1c2ccccc2CCc2ccccc21 (centres undefined),/,.,.,.,.,.,/,/,/,/,/
Cc1nn(-c2ccccc2Cl)c(Cl)c1/C=N/Nc1nc2ccccc2s1,.,.,56,81,.,.,.,.,.,.,.
SMILES,PPC-1+TRAIL kill,SENP6 block,TRAIL sens C8,SENP7 block,SENP8 block-1,SENP8 block-2,SENP8 confirm,SENP6 confirm,SENP7 confirm,Casp3 select,SENP luc ctr
Cc1ccc(NC(=O)c2scc3c2CCCC3)cc1,.,91,.,85,.,.,.,.,.,.,.
COc1ccc(CNC(=O)CN2C(=O)COc3ccc(S(=O)(=O)N4CCCCC4)cc32)cc1,/,.,.,.,.,.,/,/,/,/,/
O=C(c1cc(-c2cccc(O)c2)on1)N1CCCCCC1,/,.,.,.,.,.,/,/,/,/,/
CCn1ccnc1CNC(=O)c1ccc2oc(CCCc3ccccc3)nc2c1,/,.,.,.,.,.,/,/,/,/,/
COc1cc(-c2csc(NC3CCCCC3)n2)cc(OC)c1OC,/,.,.,.,.,.,/,/,/,/,/
COc1cc(C(=O)Nc2nnc(CC(C)C)s2)c([N+](=O)[O-])cc1OC,.,.,.,.,.,.,/,/,/,/,/
O=C(/C(=C/c1ccc(Cl)cc1)c1nc2ccccc2[nH]1)c1cccs1,.,.,.,.,.,.,/,/,/,/,/
NC(=O)c1oc2ccccc2c1NC(=O)c1ccc(F)cc1,.,.,.,.,.,.,/,/,/,/,/
COc1nsnc1NS(=O)(=O)c1ccc(NC(=S)NC(=O)c2cccnc2)cc1,.,54,.,.,.,.,55,51,82,84,55
CCC(=O)Nc1ccc(-c2nnc(-c3ccccc3)o2)cc1,.,72,.,75,.,.,.,.,.,.,.
COc1cc(CNc2cccc(C(=O)O)c2)cc(Br)c1OCC(=O)NC(C)(C)C,.,.,.,.,.,.,/,/,/,/,/
Cc1cc(N)n2ncc(-c3ccc(F)cc3)c2n1,.,.,.,.,.,.,/,/,/,/,/
Cc1ccc2[nH]c(-c3cccc(N)c3)cc2c1,.,.,.,70,.,56,57,77,94,.,53
CCCCn1c(N)c(N(CCOC)C(=O)CN(C)CC(=O)Nc2ccc(Cl)c(Cl)c2)c(=O)[nH]c1=O,/,.,.,.,.,.,/,/,/,/,/
COc1cc(/C=C2/C(=N)N3C(SC)=NSC3=NC2=O)ccc1OC(=O)c1ccco1,/,53,.,.,.,64,75,73,92,68,.
O=C(Nc1sc2c(c1C(=O)O)CCCCC2)c1ccco1,.,97,.,88,.,93,96,97,101,96,95
CCOC(=O)C1=C(CN2CCN(CCC#N)CC2)NC(=O)NC1c1ccc2c(c1)OCO2 (centres undefined),.,.,.,.,.,.,/,/,/,/,/
C=C(C)COc1ccc(-c2ncncc2-c2ccccc2OC)c(O)c1,/,.,.,.,.,85,.,.,.,.,.
CC(=O)c1sc(NC(=O)c2cccs2)nc1C,/,61.7,.,62.4,.,.,.,51.7,81.2,84.0,.
COC(=O)c1ccc(NC(=O)c2cccc(NC(=O)c3ccccc3)c2)cc1,/,.,.,.,.,.,/,/,/,/,/
